# In PubChem BioAssay (EPA / NIEHS):
# Results filed as inconclusive are left out. Some compounds were tested as several samples or in several runs, with calls that do not always agree. Calls of active or inactive are those of the source. How the source made its calls, unless noted: active means hit-call score of the fitted dose curve at least 0.9, where 1 is the maximum; inconclusive means response in the unintended direction; inactive means score below 0.9.
# Tests used:
# [1] = target: Norway rat Vesicular Monoamine Transporter (VMAT2), neurotransmitter transporter, Slc18a2 (gene 25549) (UniProt Q01827); experiment: NVS_TR_rVMAT2: NovaScreen (NVS) Transporter Assay for Norway rat Vesicular Monoamine Transporter (VMAT2), neurotransmitter transporter (AID 2283376);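 further: actives lower the bound radioligand signal below the DMSO level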
# Norway rat Vesicular Monoamine Transporter (VMAT2), neurotransmitter transporter, Slc18a2 (gene 25549), sequence (Q01827 whole entry, looked up): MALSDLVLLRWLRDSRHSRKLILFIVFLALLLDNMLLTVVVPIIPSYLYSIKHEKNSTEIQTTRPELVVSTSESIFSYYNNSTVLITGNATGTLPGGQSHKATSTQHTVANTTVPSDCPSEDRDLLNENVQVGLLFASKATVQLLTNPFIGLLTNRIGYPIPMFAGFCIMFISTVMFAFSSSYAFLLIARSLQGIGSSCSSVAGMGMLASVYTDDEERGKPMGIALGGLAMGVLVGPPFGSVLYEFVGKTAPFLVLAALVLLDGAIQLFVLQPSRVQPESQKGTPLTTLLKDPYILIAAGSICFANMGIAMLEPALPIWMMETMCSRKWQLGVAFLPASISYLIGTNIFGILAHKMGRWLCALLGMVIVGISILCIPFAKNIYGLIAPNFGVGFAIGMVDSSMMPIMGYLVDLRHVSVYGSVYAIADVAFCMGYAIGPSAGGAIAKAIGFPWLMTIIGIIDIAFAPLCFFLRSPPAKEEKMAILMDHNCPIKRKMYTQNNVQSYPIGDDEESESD
# Procedure, shortened: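 Rat forebrain tissue preparation used in a cell-free radioligand binding format; displacement read by filter-based scintillation counting 1 hour after dosing. Primary screen in duplicate at 25 uM, actives then run in concentration series; loss of signal versus DMSO baseline.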
# [2] = target: bovine Estrogen Receptor (ER), ESR1 (gene 407238) (UniProt P49884); experiment: NVS_NR_bER: NovaScreen (NVS) Nuclear Receptor Binding Assay for bovine Estrogen Receptor (ER) (AID 2283345);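 further: actives lower the bound radioligand count which means they displace the ER ligand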
# bovine Estrogen Receptor (ER), ESR1 (gene 407238), sequence (P49884 whole entry, looked up): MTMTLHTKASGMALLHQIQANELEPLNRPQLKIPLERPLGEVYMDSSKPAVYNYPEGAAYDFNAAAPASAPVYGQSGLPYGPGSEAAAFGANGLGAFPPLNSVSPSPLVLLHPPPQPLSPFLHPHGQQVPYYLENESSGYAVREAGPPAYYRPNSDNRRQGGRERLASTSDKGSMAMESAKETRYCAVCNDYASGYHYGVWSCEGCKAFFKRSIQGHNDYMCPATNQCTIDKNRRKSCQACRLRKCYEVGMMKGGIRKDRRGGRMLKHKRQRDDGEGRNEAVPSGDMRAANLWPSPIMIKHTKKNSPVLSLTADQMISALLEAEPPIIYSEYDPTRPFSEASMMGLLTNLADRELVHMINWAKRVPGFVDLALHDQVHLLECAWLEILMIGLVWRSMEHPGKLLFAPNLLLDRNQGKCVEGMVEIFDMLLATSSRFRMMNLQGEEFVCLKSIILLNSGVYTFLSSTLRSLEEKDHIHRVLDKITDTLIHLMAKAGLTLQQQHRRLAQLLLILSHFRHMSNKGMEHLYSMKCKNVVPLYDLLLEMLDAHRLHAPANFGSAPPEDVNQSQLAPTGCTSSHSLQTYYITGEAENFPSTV
# Procedure, shortened: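 Cell-free radioligand binding with receptor from bovine uterine membranes, read by scintillation counting 18 h after dosing. Loss of specific binding was scored against DMSO; primary screen at 25 uM in duplicate, actives then run as concentration series.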
# [3] = TOX21_p53_BLA_p2_viability: Viability Assessment in the Tox21 HCT-116 p53 Agonism Beta-lactamase Assay, Phase 2 (AID 2283591);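 further: compound exposure lasted 16 h at 37 °C; actives lower the ATP signal meaning cytotoxicity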
# Procedure, shortened: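 HCT-116 p53-bla cells (4000/well) rested 5 h at 37C, then received compounds in DMSO (217-fold dilution) for 16 h at 37C, 5% CO2. After the CCF4 read, CellTiter-Glo was added; ATP luminescence was read after 30 min at room temperature.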
# [4] = target: Cellular tumor antigen p53 (Homo sapiens) (UniProt P04637); experiment: TOX21_p53_BLA_p2_ratio: Tox21 HCT-116 p53 Agonism Beta-lactamase Assay, Ratio, Phase 2 (AID 2283592)
# Cellular tumor antigen p53 (Homo sapiens), sequence (P04637 whole entry, looked up): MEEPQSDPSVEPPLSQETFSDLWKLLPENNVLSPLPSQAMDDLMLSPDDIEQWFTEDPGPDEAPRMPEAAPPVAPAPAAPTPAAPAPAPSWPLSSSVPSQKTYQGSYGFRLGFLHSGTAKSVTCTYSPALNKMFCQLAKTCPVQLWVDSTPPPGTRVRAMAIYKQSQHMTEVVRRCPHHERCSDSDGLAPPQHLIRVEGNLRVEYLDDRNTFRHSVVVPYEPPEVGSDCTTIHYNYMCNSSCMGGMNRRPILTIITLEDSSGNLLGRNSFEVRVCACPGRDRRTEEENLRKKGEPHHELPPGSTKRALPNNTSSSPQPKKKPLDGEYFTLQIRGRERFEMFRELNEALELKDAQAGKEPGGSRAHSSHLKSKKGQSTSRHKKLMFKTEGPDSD
# Procedure, shortened: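 In this cell-based reporter format, HCT116 cells were dosed with chemicals delivered from DMSO by 217-fold dilution and incubated 16 h at 37C. Emission at 460 and 530 nm after 2 h CCF4-AM loading provided the ratio, fitted upward versus DMSO.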
# [5] = TOX21_p53_BLA_p3_viability: Viability Assessment in the Tox21 HCT-116 p53 Agonism Beta-lactamase Assay, Phase 3 (AID 2283593);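 further: cells exposed to compound for 16 h before reading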
# Procedure, shortened: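 HCT-116 cells (4000/well) rested 5 h at 37C, then got DMSO compounds by pin tool (217-fold dilution) for 16 h at 37C, 5% CO2. After the bla read, CellTiter-Glo was added and luminescence read at 30 min, room temperature.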
# [6] = target: Cellular tumor antigen p53 (Homo sapiens) (UniProt P04637); experiment: TOX21_p53_BLA_p3_ratio: Tox21 HCT-116 p53 Agonism Beta-lactamase Assay, Ratio, Phase 3 (AID 2283596)
# Procedure, shortened: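 HCT116 p53-bla cells (4000/well) given compound in DMSO (217-fold dilution) after 5 h, incubated 16 h at 37C. CCF4-AM substrate 2 h at room temperature; 460/530 nm emission ratio, gain fitted against DMSO.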
# [7] = target: Cellular tumor antigen p53 (Homo sapiens) (UniProt P04637); experiment: TOX21_p53_BLA_p5_ratio: Tox21 HCT-116 p53 Agonism Beta-lactamase Assay, Ratio, Phase 5 (AID 2283599)
# Procedure, shortened: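 HCT-116 cells carrying a p53-inducible beta-lactamase reporter were seeded at 4000 cells/well and dosed after 5 h with compound in DMSO (217-fold dilution). After 16 h at 37C, CCF4-AM substrate was added for 2 h, and the 460/530 nm emission ratio was scored as gain-of-signal versus DMSO.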
# [8] = TOX21_p53_BLA_p5_viability: Viability Assessment in the Tox21 HCT-116 p53 Agonism Beta-lactamase Assay, Phase 5 (AID 2283600)
# Procedure, shortened: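 Compounds, pinned from DMSO at 217-fold dilution, were left on the cells for 16 h. The viability endpoint was ATP content measured by CellTiter-Glo luminescence, where falling signal reflects cytotoxicity.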
# [9] = target: Cellular tumor antigen p53 (Homo sapiens) (UniProt P04637); experiment: TOX21_p53_BLA_p4_ratio: Tox21 HCT-116 p53 Agonism Beta-lactamase Assay, Ratio, Phase 4 (AID 2283601)
# Procedure, shortened: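 HCT116 cells carrying an inducible beta-lactamase reporter were plated at 4000 cells/well, rested 5 h, then exposed to compounds in DMSO (217-fold dilution) for 16 h at 37C. CCF4-AM substrate was loaded 2 h at room temperature; 460/530 nm emission ratio scored gain-of-signal versus DMSO.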
# [10] = ACEA_ER_AUC_viability: ACEA Biosciences xCELLigence Real-Time Cell Analysis on Estrogen Receptor Agonism for Viability (AID 2283782);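 further: continuous compound exposure with impedance area under curve over 80 h; hit means loss of impedance signal meaning reduced cell growth or viability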
# Procedure, shortened: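 T-47D human breast cells in phenol red-free RPMI1640 with 10% charcoal-stripped FBS were dosed with an 8-point 1:4 dilution series from 100 uM top final concentration, in duplicate. Impedance-based growth was followed for 80 h; AUC analysed versus DMSO.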
# [11] = CCTE_Harrill_HTTr_Viability_MCF7: CCTE's 6-hour Cell Viability Assessment for the High-Throughput Transcriptomics (HTTr) Platform, in MCF-7 cells cultured in DMEM + 10% fetal bovine serum, Harrill Lab (AID 2284010; active means hit-call score of the fitted dose curve at least 0.9, where 1 is the maximum; inactive means score below 0.9)
# Procedure, shortened: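 MCF-7 cells in DMEM + 10% FBS, 384-well, exposed 6 h to an eight-point dilution series. Membrane integrity scored by high-content imaging of propidium iodide exclusion; bidirectional fit versus DMSO.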
# [12] = CCTE_Harrill_HTTr_Apoptosis_MCF7: CCTE's 6-hour Apoptosis Assessment for the High-Throughput Transcriptomics (HTTr) Platform, in MCF-7 cells cultured in DMEM + 10% fetal bovine serum, Harrill Lab (AID 2284011; active means hit-call score of the fitted dose curve at least 0.9, where 1 is the maximum; inactive means score below 0.9)
# Procedure, shortened: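 Read-out: CellEvent Caspase 3/7 Green signal by high content imaging, gain-of-signal indicating apoptosis. MCF-7 cells, DMEM + 10% FBS, eight-point dilution series, 6 h exposure. Curves fitted bidirectionally relative to DMSO negative control.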
# [13] = CCTE_Harrill_HTTr_CellCount_MCF7: CCTE's Cell Proliferation Assessment for the High-Throughput Transcriptomics (HTTr) Platform, Harrill Lab (AID 2284012);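 further: cells exposed to compound for six hours; intended direction is loss of nuclei count meaning fewer cells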
# Procedure, shortened: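 MCF7 cells exposed 6 hours to an eight-point dilution series; Hoechst-stained nuclei counted by high-content imaging. Bidirectional curve fitting against DMSO baseline.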
# [14] = target: Bile acid receptor (Homo sapiens) (UniProt Q96RI1); experiment: NVS_NR_hFXR_Agonist: NovaScreen (NVS) Nuclear Receptor Binding Assay for human Farnesoid X Receptor Agonism (FXR) (AID 2283347)
# Bile acid receptor (Homo sapiens), sequence (Q96RI1 whole entry, looked up): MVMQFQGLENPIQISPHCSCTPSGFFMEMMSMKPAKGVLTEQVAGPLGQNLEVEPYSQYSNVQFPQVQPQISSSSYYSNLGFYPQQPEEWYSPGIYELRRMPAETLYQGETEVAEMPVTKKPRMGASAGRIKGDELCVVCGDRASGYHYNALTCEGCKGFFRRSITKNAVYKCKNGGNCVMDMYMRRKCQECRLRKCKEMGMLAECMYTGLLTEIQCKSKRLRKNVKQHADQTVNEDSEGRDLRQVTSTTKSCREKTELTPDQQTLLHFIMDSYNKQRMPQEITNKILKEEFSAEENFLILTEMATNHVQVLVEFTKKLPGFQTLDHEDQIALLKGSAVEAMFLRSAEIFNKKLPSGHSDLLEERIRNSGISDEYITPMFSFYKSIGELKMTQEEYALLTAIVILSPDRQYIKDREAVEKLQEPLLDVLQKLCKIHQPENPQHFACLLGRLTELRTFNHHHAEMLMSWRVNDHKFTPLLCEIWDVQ
# Procedure, shortened: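 Cell-free TR-FRET binding assay with extracted human FXR protein, agonist format, read 1 h after dosing. Primary screen at 25 uM single concentration in duplicate, actives retested in concentration series; gain of signal versus DMSO.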
# [15] = TOX21_p53_BLA_p4_viability: Viability Assessment in the Tox21 HCT-116 p53 Agonism Beta-lactamase Assay, Phase 4 (AID 2283597);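 further: hits lower the luminescence signal meaning cytotoxicity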
# Procedure, shortened: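 We seeded HCT116 p53 reporter cells at 4000/well and waited 5 h. We then added compounds in DMSO at a 217-fold dilution and incubated for 16 h. Viability was read as CellTiter-Glo luminescence after 30 min at RT.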
structure (smiles),measurement,setting,value
CN(C)c1ccc(C(=C2C=CC(=[N+](C)C)C=C2)c2ccccc2)cc1,outcome,[1],inactive
c1ccc(C[P+](c2ccccc2)(c2ccccc2)c2ccccc2)cc1,AC50,[1],16.7 µM (active)
CCOP(=S)(OCC)Oc1cnc2ccccc2n1,outcome,[2],inactive
same,outcome,[3],inactive
same,outcome,[4],inactive
same,outcome,[5],inactive
same,outcome,[6],inactive
same,outcome,[7],inactive
same,outcome,[8],inactive
same,outcome,[9],inactive
same,outcome,[10],inactive
same,outcome,[11],inactive
same,outcome,[12],inactive
same,outcome,[13],inactive
CCCCOC(=O)C(C)Oc1ccc(Oc2ccc(C(F)(F)F)cn2)cc1 (centres undefined),outcome,[14],inactive
CCCCCCCCCCCCCCCCCC(=O)OCC(CC)CCCC (centres undefined),outcome,[1],inactive
Cc1ccc(S(=O)(=O)C(I)I)cc1,AC50,[1],1.19 µM (active)
FC(F)(F)c1cccc(C2=CCN(CCc3ccc4ccccc4c3)CC2)c1,outcome,[3],inactive
same,outcome,[4],inactive
same,outcome,[5],inactive
same,outcome,[6],inactive
N#CC(C#N)=Cc1cc(O)c(O)c(O)c1,outcome,[3],inactive
same,outcome,[4],inactive
same,outcome,[5],inactive
same,outcome,[6],inactive
same,outcome,[15],inactive
same,outcome,[7],inactive
same,outcome,[8],inactive
same,outcome,[9],inactive
COC(=O)c1cncn1C(C)c1ccccc1 (centres undefined),outcome,[3],inactive
same,outcome,[4],inactive
same,outcome,[5],inactive
same,outcome,[6],inactive
same,outcome,[15],inactive
same,outcome,[7],inactive
CC(CC(C#N)(c1ccccc1)c1ccccc1)N(C)C (centres undefined),outcome,[3],inactive
CCCCCc1cc(O)c2c(c1)OC(C)(C)c1ccc(C)cc1-2,AC50,[3],14.4 µM (active)
same,AC50,[4],22.3 µM (active)
same,AC50,[5],30.1 µM (active)
same,AC50,[6],34.4 µM (active)
same,AC50,[15],14.9 µM (active)
same,AC50,[7],23.9 µM (active)
same,AC50,[8],19.8 µM (active)
same,AC50,[9],29.9 µM (active)
O=C1C[C@@H]2OCC=C3CN4CC[C@]56c7ccccc7N1[C@H]5[C@H]2[C@H]3C[C@H]46 (tested in a mixture with another compound),outcome,[3],inactive
same,outcome,[4],inactive
same,AC50,[5],41.2 µM (active)
same,outcome,[5],inactive
same,AC50,[6],36.6 µM (active)
same,outcome,[6],inactive
same,outcome,[15],inactive
same,outcome,[7],inactive
same,outcome,[8],inactive
same,outcome,[9],inactive
